Structures are written as SMILES. In all, about 290,000 compounds went through this assay and about 2,300 (0.79%) were called active. The entries come from a sample that favours actives as a whole. A number with no mark means an inactive call. Rule as the data show it: active = inhibition above about 22%; inactive = the rest.

The assay in a line: IEC-6 cell viability reduction – luminescence, cytotoxicity control for KLF5 inhibitor project, primary screen (AID 1825).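 Also: 0% = plate median of test compound wells and 100% = cytotoxic reference compound wells.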 To be noted: IEC-6 cytotoxicity, at 5 µM, stronger effect = higher value.
Turning to `COc1ccc(C)cc1-n1nnnc1SCc1nc2ccccc2c(=O)[nH]1`, the inhibition (as a rule, the change of the read-out against control, counted positive when it falls) was 3.2%. Turning to `Cc1ccc(-c2cc(C(=O)NCC3CCCO3)c3ccccc3n2)o1` (stereo not given), the inhibition was -6%.

For the molecule `CCOC(=O)[C@@H]1[C@H]2COc3ccc(Br)cc3[C@H]2N2C(=O)N(c3ccc(Cl)cc3)C(=O)[C@@]12C`, the inhibition was -0.1%. As for `NS(=O)(=O)c1cccc(NC(=O)CSc2nc3ccccc3n2-c2ccccc2)c1`, the figure is -1.5%; as for `Cc1ccc(-c2nn(-c3ccccc3)cc2/C=C2\SC(=S)N(CCCCCC(=O)O)C2=O)o1`, -8.8%; as for `CC(C)[C@@H](C(=O)O)N(Cc1cccc(CN([C@H](C(=O)O)C(C)C)S(C)(=O)=O)c1)S(C)(=O)=O`, -3.4%.

`COc1ccc(Nc2ncc(C(=O)N3CCN(c4ccccc4OC)CC3)c3ccccc23)cc1`: the inhibition was 11.7%. For `Cc1cccc(-n2ncc(C#N)c2-n2cccc2)c1`, the inhibition was 1.1%.

Consider `Cc1cc(C)nc(S/C=C/C(=O)c2ccccc2)n1`, for which the inhibition was 31.5% (active).

Turning to `Cc1ccc(NC(=O)Cn2nnc(C(=O)NCc3ccco3)c2N)c(C)c1`, the inhibition is -1.1%. Consider `CCOC(=O)c1cc(-c2nnc(-c3cc(OC)c(OC)c(OC)c3)o2)c(C)nc1C`, for which the inhibition is -3.1%.

For the molecule `CCCCCCCCn1c2c(c(=N)c3c1CCC3)CCCC2`, the inhibition was 47.1% (active). For `Cc1ccc(OCC(=O)Nc2ccc(N3CCN(C(=O)c4ccco4)CC3)cc2)c(C)c1`, the inhibition is -14.8%. Turning to `Cc1[nH]c2ccc(C(=O)N3CCN(C)CC3)cc2c1C`, the inhibition is 0.4%.

Turning to `CCCc1c(C(=O)N/N=C(\C)CCc2ccc(OC)cc2)nnn1-c1nonc1N`, the inhibition was 1.1%. As for `Cc1ccccc1NC(=O)CSc1nc2ccc(Nc3nc(N4CCOCC4)nc(N4CCOCC4)n3)cc2s1`, the figure is 3.9%; as for `CCN(CC)c1ccc(NC(=O)c2ccc(Cl)nc2)cc1`, 55.7% (active); as for `COc1ccccc1N1CCN(C(=O)c2cc(=O)c3cc(C)ccc3o2)CC1`, 17.9%. The figure for `Cc1cc(C)n2nc(C(=O)NC(C)(C)C)nc2n1` is 3.3%; for `O=C(CN1CCCCCC1)Nc1ccc(Cl)cc1F` it is 8.4%; for `O=C(CNC(=O)c1cccs1)N/N=C/c1cccc(Br)c1` it is -5.3%.

With `COc1ccc(C(=O)Nc2cc(C)c(NC(=O)c3ccccc3OC)cn2)cc1`, the inhibition was -2.8%. With `COc1cccc(CNC(=O)CCC2CCCN(C(=O)c3ccc(F)c(Cl)c3)C2)c1` (stereo not given), the inhibition was 1.1%.

Regarding `O=C(NCc1ccccc1)C(c1ccco1)N(C(=O)c1csnn1)c1ccccc1F` (stereo not given), the inhibition is 0.2%. As to `C/C(=N\NC(=O)CNc1cccc2ccccc12)c1ccc(Br)s1`, the inhibition is 0.2%.

For the molecule `CCCOc1ccc(C2=CSC3=NCCN23)cc1Cl`, the inhibition is -2.6%. The figure for `CN1C(=O)c2ccc(C(=O)Nc3ccc(Br)cn3)cc2C1=O` is 5.5%; for `COC1=C(N2CCOCC2)C(=O)c2ccccc2C1=O` it is -1.6%. The figure for `COc1ccccc1C(C)NC(=O)Cc1ccsc1` (stereo not given) is 1.9%; for `C=C(C)Cn1c(C)cc(C)c(S(=O)(=O)c2ccccc2C)c1=O` it is -2.1%. Regarding `CCCCNC(=O)CCn1nc(-c2ccc(Cl)cc2)ccc1=O`, the inhibition is -2.4%. The figure for `NC(=O)CSc1nnc(NC(=O)c2ccc(Br)o2)s1` is -5.8%; for `COc1ccccc1NC(=O)c1ccc(C)s1` it is 34.8% (active).

With `Cc1c(/C=N\NC(=O)c2cc3ccccc3o2)c2ccccc2n1C`, the inhibition is 43.7% (active). As for `O=C(NC1(C(F)(F)F)NC(=O)N(C2CCCCC2)C1=O)c1ccco1` (stereo not given), the inhibition was 3.5%. The figure for `Cc1ccc(S(=O)(=O)C2(S(=O)(=O)c3ccc(C)cc3)CCCC2)cc1` is 45.6% (active); for `COc1ccc(C2CC(=O)Nc3cc(C)c(C)cc32)c(OC)c1OC` (stereo not given) it is 1.9%. The figure for `CCCCCCn1cc(C(=O)O)c(=O)c2cc(F)c(N3CCCCC3)cc21` is 2.5%. For `COc1ccc(-c2cc(C(F)(F)F)nc(SCC(=O)Nc3ccc4c(c3)OCO4)n2)cc1OC`, the inhibition was 3%. As for `CCOC(=O)C(C(=O)OCC)C(C#N)c1ccccc1` (stereo not given), the figure is 3.7%. The figure for `COc1cccc(/C=N/Nc2ccc(Cl)nn2)c1` is -3.1%. As for `Cc1ccc([N+](=O)[O-])cc1S(=O)(=O)N1CCCN(C)CC1`, the inhibition was 3.1%. As for `CCCOc1ccccc1C1CC(=O)Nc2cc3c(cc21)OCO3` (stereo not given), the figure is 77.5% (active); as for `COc1ccccc1N1CC(C(=O)Nc2nnc(SCC(=O)NCC3CCCO3)s2)CC1=O` (stereo not given), 5.1%; as for `COc1ccc(/C=C/C(=O)Nc2ccc(C34CC5CC(CC(O)(C5)C3)C4)cc2)cc1OC`, 18.5%. On to `CC(C)OC(=O)CN1C(=O)C(=O)c2ccccc21`, for which the inhibition is 24.8% (active). Turning to `CCn1c(SCC(=O)NC2=NCCS2)nnc1C(C)NC(=O)c1ccccc1F` (stereo not given), the inhibition was 0.1%. As for `O=C(Nc1nnc(C2CC2)s1)c1ccccn1`, the figure is 27.4% (active).

Consider `O=C1C(Cc2ccc(O)cc2)NC(=S)N1Cc1ccccc1` (stereo not given), for which the inhibition was -3.3%. The figure for `Cc1cc(Cl)ccc1C(=O)C1CCCN(C(=O)c2nonc2C)C1` (stereo not given) is -1.1%. The figure for `CCOc1ccccc1NC(=O)Cn1nnc(C(=O)NCc2cccs2)c1N` is 84.2% (active).

Take `COc1ccccc1CCNS(=O)(=O)c1cn(C)nc1C`: the inhibition was -1.7%. Regarding `O=C(c1cc2ccccc2s1)N1CCN(c2ccccn2)CC1`, the inhibition was 3.8%. Take `CCOc1ccc(S(=O)(=O)Nc2ccc(OC)nc2)cc1`: the inhibition is 6.1%. The figure for `Cc1ccccc1NC(=O)c1ccccc1NS(=O)(=O)c1cccc2cccnc12` is -2.7%. As for `O=C(N/N=C/c1coc2ccccc2c1=O)c1cc2ccccc2o1`, the figure is 4.7%; as for `COCCNC(=O)C(c1ccc(C)cc1)N(C(=O)CCC(=O)Nc1ccccn1)c1cccc(C)c1` (stereo not given), 7%.

Regarding `O=[N+]([O-])c1cccc(Nc2c3ccccc3nc3ccccc23)c1`, the inhibition is -0.9%. For `CC(=O)Nc1c2c(nn1-c1ccc(C)cc1C)CS(=O)C2` (stereo not given), the inhibition was -0.7%. As for `COc1ccc(N2C(=O)C(Cc3ccccc3)NC2=S)cc1` (stereo not given), the figure is 3.8%; as for `O=C(NCCc1ccccn1)c1cccnc1Oc1ccc(Cl)cc1`, 5%; as for `CCCOC(=O)c1[nH]c2c(c1C)C(=O)CC(c1cccs1)C2` (stereo not given), 81.1% (active).

In the case of `COc1ccc(-c2nc3n(c(=O)c2C#N)CCS3)c(OC)c1`, the inhibition was 1.6%. As for `COc1ccc(Oc2cn[nH]c2-c2ccc(OC)cc2O)cc1`, the figure is 0%. The figure for `COc1ccc(-c2cc(C(F)(F)F)nc(S(C)(=O)=O)n2)cc1OC` is 26.4% (active). As for `S=C(c1ccc(-c2ccccc2)o1)N1CCCCC1`, the figure is 1.6%; as for `Cc1cccc(C(=O)Nc2ccc(C(=O)N/N=C/c3cccc(C)n3)cc2)c1`, 1.5%; as for `CCC(C)(C)NC(=O)/C=C/c1cc(OC)c(OC)c(S(=O)(=O)N2CCc3ccccc32)c1`, -0.4%. Consider `COc1ccc(C(=O)NC2CCCc3c2cnn3-c2cccc(C)c2C)c(OC)n1` (stereo not given), for which the inhibition was 8.5%. Consider `COc1cccc(OC)c1C(=O)Nc1c(C(=O)N2CCN(c3ccccn3)CC2)oc2ccccc12`, for which the inhibition is 0%. Take `CCOC(=O)c1csc(CCNC(=O)c2oc3c(Cl)cc(C)cc3c2C)n1`: the inhibition is -2.4%. As for `CC[C@H]1CN2CCc3cc(OC)c(OC)cc3[C@@H]2C[C@@H]1C[C@H]1NCCc2cc(OC)c(OC)cc21`, the inhibition was 98.9% (active). As to `COc1ccc(C(=O)NN(C)c2nc(-c3ccccc3)cc(C)c2S(C)(=O)=O)cc1`, the inhibition was 1%. As for `COc1ccc(Nc2cc(C)nc(-n3nc(C)cc3C)n2)cc1`, the figure is 84.8% (active); as for `Cc1[nH]c(C)c(S(=O)(=O)N2CCN(c3cccc(C(F)(F)F)c3)CC2)c1C(=O)N1CCCC1`, -1.3%; as for `Cc1cccc(NC(=O)c2nc(S(=O)(=O)Cc3ccccc3)ncc2Cl)c1`, 88.2% (active).

Consider `CC1(C)CC(N2CCN(C(c3ccccc3)c3ccccc3)CC2)=CC(=[N+]2CCCCC2)C1`, for which the inhibition is 30.6% (active). The figure for `COc1ccc(C(=O)Nc2ccc(N3CCC(C)CC3)cc2)cc1Br` is -5.3%; for `O=c1c2c(-c3ccccc3)ccnc2[nH]n1-c1ccccc1` it is -0.7%. As for `CN1C2CCC1CC(NC(=O)c1ccc([N+](=O)[O-])cc1)C2` (stereo not given), the figure is 5%.

The record behind these values is PubChem BioAssay AID1825 (The Scripps Research Institute Molecular Screening Center, 2009).
